From PubChem BioAssay
ST2 inh = inhibitors of human ST2 (IL1RL1) binding to IL-33, primary screen, biochemical, AlphaLISA. Interleukin-1 receptor-like 1 (Homo sapiens), Q01638. AlphaLISA ST2-Fc/biotin-IL-33 interaction, 1 h. inhibition, % for hits at 17 µM. 78,000 tested, 2.3% active; in the data active means inhibition above about 30%
Target sequence (Q01638 whole entry, looked up): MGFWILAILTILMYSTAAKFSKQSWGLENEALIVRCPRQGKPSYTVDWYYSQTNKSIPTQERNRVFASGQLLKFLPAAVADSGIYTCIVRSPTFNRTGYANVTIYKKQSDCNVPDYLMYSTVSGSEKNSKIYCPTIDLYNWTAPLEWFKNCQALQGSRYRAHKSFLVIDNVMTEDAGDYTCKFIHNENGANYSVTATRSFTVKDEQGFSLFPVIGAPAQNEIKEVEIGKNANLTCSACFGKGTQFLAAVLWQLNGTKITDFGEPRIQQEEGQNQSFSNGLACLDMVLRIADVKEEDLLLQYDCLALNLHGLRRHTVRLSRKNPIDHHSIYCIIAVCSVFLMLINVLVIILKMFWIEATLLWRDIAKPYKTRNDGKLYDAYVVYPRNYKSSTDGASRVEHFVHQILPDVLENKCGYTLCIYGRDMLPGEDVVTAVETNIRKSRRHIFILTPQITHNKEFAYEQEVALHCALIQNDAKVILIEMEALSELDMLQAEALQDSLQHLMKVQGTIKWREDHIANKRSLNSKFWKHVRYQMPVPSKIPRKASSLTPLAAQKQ
Active calls of the source: *. This excerpt belongs to a sample that is enriched for hits.

Screening N#C/C(=C\c1ccccc1[N+](=O)[O-])c1nc(-c2ccccc2)cs1 returned ST2 inh 50%*.
Screening O=C(Nc1cc(-c2nc3ccccc3s2)ccc1Cl)c1ccco1 returned ST2 inh 39%*.
COc1ccc(C2CC(=O)C3=C(C2)Nc2ccccc2NC3c2c(F)cccc2Cl)cc1 (stereo not drawn) was read as ST2 inh inactive.
Screening CC(C)CCNC(=O)CCS(=O)(=O)c1cccc2nonc12 returned ST2 inh 60%*.
For O=C(CSc1nc2c(c(=O)n1-c1ccc(Br)cc1)SCC2)N1CCCCC1 the results were ST2 inh inactive.
Screening CCn1c(CC2CCNCC2)nn(Cc2cccc3ccccc23)c1=O returned ST2 inh inactive.
`COc1ccc(S(=O)(=O)Nc2ccc(Cl)cc2Cl)cc1` gave ST2 inh inactive.
`Cc1ccc(C2C3=C(Nc4c2c(=O)[nH]c(=O)n4C)c2ccccc2C3=O)cc1` (stereo not drawn) gave ST2 inh 38%*.
C=CCOc1cc(Br)c(/C=C2/NC(=O)NC2=O)cc1OC was read as ST2 inh inactive.
`COc1ccc(C(N)=NC#N)cc1` gave ST2 inh inactive.
`COc1cc(C2C(C#N)=C(N)OC3=C2C(=O)CC(c2ccccc2)C3)ccc1OCc1ccccc1` (stereo not drawn) gave ST2 inh 37%*.
Screening CN(Cc1ccccc1)Cc1ccccc1O returned ST2 inh inactive.
For C#C[C@]1(O)CC[C@H]2[C@@H]3CCC4=Cc5oncc5CC4(C)[C@H]3CCC21C (stereo partly drawn) the results were ST2 inh inactive.
COc1ccc(Nc2ncnc3nc[nH]c23)cc1OC was read as ST2 inh inactive.
CC(C)=CCN1CCN(Cc2ccncc2)CC1CCO (stereo not drawn) was read as ST2 inh inactive.
Screening O=C1C=C(Nc2cccc(C(F)(F)F)c2)C(=O)c2ccccc21 returned ST2 inh 31%*.
`CC1=C(C(=O)Nc2c(F)cccc2F)C(c2ccc(N(C)C)cc2)C2=C(CC(C)(C)CC2=O)N1` (stereo not drawn) gave ST2 inh inactive.
Screening COc1cc(NC(=O)/C=C/c2ccc(Cl)cc2)ccc1NC(=O)c1ccco1 returned ST2 inh inactive.
Screening CN(C(=O)N1c2ccccc2Sc2ccccc21)c1ccccc1 returned ST2 inh inactive.
`O=C(Nc1ccc2c(c1)OCO2)c1cc(-c2ccccc2O)on1` gave ST2 inh inactive.
For Cc1cccc(-c2cccc(NC(=O)C3CCCN(C(=O)Cn4cnnn4)C3)c2)c1 (stereo not drawn) the results were ST2 inh inactive.
For O=[N+]([O-])c1cccc(-c2noc([C@@H]3C[C@@H](O)CN3Cc3ccccc3)n2)c1 the results were ST2 inh inactive.
For CCCCNC(=O)CN1C(=O)/C(=C\c2ccc(Cl)cc2)Sc2ccccc21 the results were ST2 inh inactive.
Screening Cc1ccc(S(=O)(=O)Nc2ccc(Cl)c(Cl)c2)cc1 returned ST2 inh inactive.
For COC(=O)C1=C(NC(=O)c2ccc(Cc3ccccc3)cc2)CCS1 the results were ST2 inh 31%*.
Screening Cc1ccc(-c2noc(CCC(=O)N3CCN(c4cc(Cl)ccc4C)CC3)n2)cc1 returned ST2 inh inactive.
`O=c1oc2ccccc2n1CCN1CCCC(Cn2ccnc2)C1` (stereo not drawn) gave ST2 inh inactive.
For CCN(CC)CC(O)COc1cc([N+](=O)[O-])ccc1N1CCCC1 (stereo not drawn) the results were ST2 inh inactive.
Screening Cn1cnc2cc(NCc3ccccc3Cl)ccc21 returned ST2 inh inactive.
For COc1ccc(-n2ccnc2-c2nccn2CCN(C)C)cc1 the results were ST2 inh inactive.
Screening COCCn1cc(C(=O)N2CCN(Cc3ccccc3)CC2)c2c3ccccc3n(C)c2c1=O returned ST2 inh inactive.
Oc1ccccc1CN[C@H]1[C@H](O)[C@@H](N2CCC(Cc3ccccc3)CC2)[C@@H]2OC[C@H]1O2 was read as ST2 inh inactive.
O=c1[nH]c2ccccc2n1C1=CCN(c2nccc(N3CCC(O)C3)n2)CC1 (stereo not drawn) was read as ST2 inh inactive.
For COc1ccc(OC)c(C2SCCN2S(=O)(=O)c2ccc(C)c(C)c2)c1 (stereo not drawn) the results were ST2 inh inactive.
For Cc1nc(CNc2ccc(-c3nccn3C)nn2)nc2c1CCCC2 the results were ST2 inh inactive.
For C=CCOc1ccc(C=Nc2ccc(C)c(Cl)c2)c(O)c1 the results were ST2 inh 92%*.
Screening O=C(CSCc1cccc(Br)c1)NCc1ccccc1 returned ST2 inh inactive.
Screening O=C(Nc1cccc(O)c1)c1cc(-c2ccco2)on1 returned ST2 inh inactive.
COc1ccc(C)cc1NC(=O)CSc1nc(-c2ccc3c(c2)OCO3)nc2cc(=O)[nH]n12 was read as ST2 inh inactive.
For Fc1ccccc1Nc1c2c(nc3ccccc13)CCC2 the results were ST2 inh inactive.
`Cc1cccn2c(=O)c3cc(C(=O)Nc4ccccc4C#N)sc3nc12` gave ST2 inh inactive.
Screening COc1ccc(-n2c(=O)c3c(C)c(C)sc3n(CC(=O)NCc3ccccc3)c2=O)c(OC)c1 returned ST2 inh inactive.
`Nc1nc2ccccc2n1Cc1ccc(Cl)cc1` gave ST2 inh inactive.
Screening O=[N+]([O-])c1ccc(N2CCN(S(=O)(=O)c3ccccc3)CC2)cc1NCC1CCCO1 (stereo not drawn) returned ST2 inh inactive.
COc1ccc(NC(=O)CC2(C)NN=C(c3ccccc3)S2)c(OC)c1 (stereo not drawn) was read as ST2 inh inactive.
`COc1ccc2oc(=Nc3ccc(C#N)cc3)c(C(=O)Nc3ccccc3)cc2c1` gave ST2 inh inactive.
`C=C(C)CC(Nc1ccc(OC)cc1)c1ccco1` (stereo not drawn) gave ST2 inh 37%*.
Cc1ccc(-c2nnc(-c3ccc(Cl)cc3)o2)cc1 was read as ST2 inh inactive.
O=[N+]([O-])c1cccc(N=Cc2nc(-c3ccc(Br)cc3)oc2O)c1 was read as ST2 inh inactive.
COc1cc(C=O)cc(Cl)c1OCc1ccc(Br)cc1 was read as ST2 inh inactive.
`O=C(CSc1nc2ccccc2s1)c1ccccc1` gave ST2 inh inactive.
Cc1cc(C)c2oc(-c3ccc(NC(=O)c4ccc5c(c4)OCCO5)cc3)nc2c1 was read as ST2 inh inactive.
O=C(NCCc1ccccc1)c1ccc(Cn2c(=O)[nH]c3ccsc3c2=O)cc1 was read as ST2 inh inactive.
Screening Cc1ccc2nc(-c3cc(N=Cc4cccc([N+](=O)[O-])c4)ccc3O)[nH]c2c1 returned ST2 inh 43%*.
Screening Cc1cccc(-c2nc3cc([N+](=O)[O-])ccc3o2)c1 returned ST2 inh inactive.
Screening Cc1ccccc1CN1C(=O)COc2ccccc21 returned ST2 inh inactive.
Screening CC1=NN(c2ccc(Br)cc2)C(=O)/C1=C/c1ccc(-c2ccc3c(c2)C(=O)OC3)o1 returned ST2 inh inactive.
CCN(CC)c1ccc(CNc2ccc3c(c2)ncn3C(C)(C)C)cc1 was read as ST2 inh 40%*.
Screening O=C(COc1ccc(Br)cc1)Nc1ccc(-c2nc3ncccc3o2)cc1 returned ST2 inh 33%*.
Screening CCC(C)Nc1ncnc2c1cnn2-c1ccccc1 (stereo not drawn) returned ST2 inh inactive.
Screening CN(C)c1ccc(-c2nnc([C@H]3CCN(Cc4ccc(CO)o4)C3)o2)cc1 returned ST2 inh inactive.
